From PubChem BioAssay (NCATS)
Records with an inconclusive call do not appear. Where a call stands in place of a potency, no number is given. Calls of active or inactive are those of the source. Unless noted, the call rests on the fitted dose curve; in most records, active means well fitted curve in the direction sought with a large enough effect; inconclusive means small, poorly fitted or top-dose-only effect, or another doubt; inactive means no such curve, though single readings can be large; an effect the other way counts as inactive or inconclusive.

How the values were obtained:
[1] = qHTS to identify inhibitors of the type 1 interferon - major histocompatibility complex class I in skeletal muscle: primary screen against the NCATS Mechanism Interrogation Plate v5.0 (MIPE) Libary (AID 1347411); further: nearly all actives have a fitted effect of over 65% in size; further: potency means the concentration at half of the fitted maximal effect
How it was run: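 Immortalized human C25cl48 myoblasts with HiBit knocked into endogenous HLA-B*08:01 were stimulated with 4.0 ng/ml IFN-beta and exposed to compounds (11-point 1:3 titration, top 46 uM final) for 24 hrs at 37 C; HiBiT lytic luminescence measured.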

[2] = Primary qHTS for inhibitors of nuclear receptor binding SET domain protein 2 (NSD2) in an isogenic RCH-ACV NSD2 p.E1099K mutant (9B) (AID 1645876); further: nearly all actives have a fitted effect of over 70% in size; further: potency means the concentration at half of the fitted maximal effect
[3] = Primary qHTS for inhibitors of nuclear receptor binding SET domain protein 2 (NSD2) in an RCH-ACV wild type WT cells (2C) (AID 1645877); further: nearly all actives have a fitted effect of over 70% in size; further: potency means the concentration at half of the fitted maximal effect
[4] = biological target: Glutathione peroxidase 1 (Homo sapiens) (UniProt P07203); assay: Primary qHTS Assay for Inhibitors of Recombinant Selenoprotein Glutathione Peroxidase 1 (GPX1) (AID 1845191); further: nearly all actives have a fitted effect of over 65% in size
Glutathione peroxidase 1 (Homo sapiens), sequence (P07203 whole entry, looked up): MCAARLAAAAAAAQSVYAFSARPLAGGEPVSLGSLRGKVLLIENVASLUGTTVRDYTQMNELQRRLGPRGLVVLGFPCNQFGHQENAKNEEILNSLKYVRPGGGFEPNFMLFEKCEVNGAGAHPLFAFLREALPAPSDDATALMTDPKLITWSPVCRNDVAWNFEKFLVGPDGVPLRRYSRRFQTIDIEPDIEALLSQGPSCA
How it was run: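 10 nM GPX1 + cpd, 30 min RT; start w/ 1 mM GSH, 0.5 mM cumene hydroperoxide, 0.5 mM NADPH, 100 nM GR, 0.01% BSA; buffer 50 mM Tris-HCl pH 7.5, 2 mM EDTA, 150 mM NaCl; Fl 340/450, 0 & 15 min.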

[5] = biological target: Phospholipid hydroperoxide glutathione peroxidase GPX4 (Homo sapiens) (UniProt P36969); assay: Primary qHTS Assay for Inhibitors of Recombinant Selenoprotein Glutathione Peroxidase 4 (GPX4) (AID 1845192); settings: outcome: dose series up to 50 µM unless noted; further: nearly all actives have a fitted effect of over 65% in size; further: potency means the concentration at half of the fitted maximal effect
Phospholipid hydroperoxide glutathione peroxidase GPX4 (Homo sapiens), sequence (P36969 whole entry, looked up): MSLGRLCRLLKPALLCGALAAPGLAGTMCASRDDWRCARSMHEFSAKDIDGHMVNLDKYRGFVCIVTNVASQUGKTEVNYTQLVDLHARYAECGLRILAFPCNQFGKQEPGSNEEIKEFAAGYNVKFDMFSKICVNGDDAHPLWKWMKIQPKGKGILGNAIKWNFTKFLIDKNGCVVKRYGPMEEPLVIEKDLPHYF
How it was run: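 NADPH consumption, followed by fluorescence at 340/450 nm between 0 and 15 min, reports GPX4 activity via coupled glutathione reductase (100 nM). Enzyme 200 nM was pre-exposed to compound 30 min; 0.5 mM cumene hydroperoxide and 1 mM GSH served as substrates.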

[6] = qHTS drug screen for cell cycle checkpoint inhibitors in PARPi-resistant BRCA-mutant ovarian cancer cell lines. (AID 1963452; calls by dose curve; further: potency means the concentration at half of the fitted maximal effect); settings: PEO1/OlaR viability, CellTiter-Glo luminescence, 96 h; for Z-AUC: stronger effect = lower value
How it was run: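 PEO1, PEO4 and PEO1/OlaR ovarian cancer cells, 600 per well, exposed 96 h at 37C to a dilution series. Viability read by CellTiter-Glo luminescence, normalized to DMSO and empty wells; activity summarized as Z-AUC.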

[7] = biological target: Tyrosine-protein kinase Yes (Homo sapiens) (UniProt P07947); assay: qHTS for small molecule inhibitors of Yes1 kinase: Primary Screen (AID 686947); further: nearly all actives have a fitted effect of over 60% in size
Tyrosine-protein kinase Yes (Homo sapiens), sequence (P07947 whole entry, looked up): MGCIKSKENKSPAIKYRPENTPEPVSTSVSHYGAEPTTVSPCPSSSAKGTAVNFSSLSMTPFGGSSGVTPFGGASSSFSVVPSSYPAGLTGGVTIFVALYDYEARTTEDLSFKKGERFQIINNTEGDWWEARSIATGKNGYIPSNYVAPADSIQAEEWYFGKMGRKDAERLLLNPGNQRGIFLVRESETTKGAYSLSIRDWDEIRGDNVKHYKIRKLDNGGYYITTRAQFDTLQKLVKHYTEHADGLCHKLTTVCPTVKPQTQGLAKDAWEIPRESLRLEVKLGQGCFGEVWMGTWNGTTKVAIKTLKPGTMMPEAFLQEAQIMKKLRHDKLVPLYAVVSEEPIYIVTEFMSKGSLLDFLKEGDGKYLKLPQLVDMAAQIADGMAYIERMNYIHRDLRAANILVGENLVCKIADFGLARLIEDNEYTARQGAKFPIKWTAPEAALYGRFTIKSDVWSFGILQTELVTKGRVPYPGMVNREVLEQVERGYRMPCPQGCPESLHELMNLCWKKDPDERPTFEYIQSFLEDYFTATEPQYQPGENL
How it was run: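 ADP-Glo luminescence readout; final 4 nM Yes1, 0.1 mM ATP, 0.3 mg/mL poly(E4Y), Tris pH 7.5, MgCl2, DTT, Brij-35. 20 min compound preincubation, 60 min reaction at RT. Normalized to DMSO wells with and without enzyme.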

[8] = qHTS for small molecule inhibitors of Yes1 kinase: Counter Assay (AID 686950);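 further: no kinase present so only ADP-Glo detection of a fixed ADP amount is tested; luminescence from ADP-Glo reporting ADP in a fixed ATP and ADP mixture; series mostly up to about 77 µM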
How it was run: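 Luminescence read-out from ADP-Glo quantifies a fixed ADP amount (0.02 mM ADP with 0.08 mM ATP) after 60 min at room temperature; signal is normalized between DMSO wells with ATP/ADP and with 0.1 mM ATP alone.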

[9] = biological target: Luciferin 4-monooxygenase (Photinus pyralis) (UniProt P08659); assay: Biochemical firefly luciferase enzyme assay for NPC (AID 624030);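 further: purified P. pyralis luciferase at 10 nM with luciferin and ATP substrate; series mostly up to about 59 µM; nearly all actives have a fitted effect of over 70% in size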
Luciferin 4-monooxygenase (Photinus pyralis), sequence (P08659 whole entry, looked up): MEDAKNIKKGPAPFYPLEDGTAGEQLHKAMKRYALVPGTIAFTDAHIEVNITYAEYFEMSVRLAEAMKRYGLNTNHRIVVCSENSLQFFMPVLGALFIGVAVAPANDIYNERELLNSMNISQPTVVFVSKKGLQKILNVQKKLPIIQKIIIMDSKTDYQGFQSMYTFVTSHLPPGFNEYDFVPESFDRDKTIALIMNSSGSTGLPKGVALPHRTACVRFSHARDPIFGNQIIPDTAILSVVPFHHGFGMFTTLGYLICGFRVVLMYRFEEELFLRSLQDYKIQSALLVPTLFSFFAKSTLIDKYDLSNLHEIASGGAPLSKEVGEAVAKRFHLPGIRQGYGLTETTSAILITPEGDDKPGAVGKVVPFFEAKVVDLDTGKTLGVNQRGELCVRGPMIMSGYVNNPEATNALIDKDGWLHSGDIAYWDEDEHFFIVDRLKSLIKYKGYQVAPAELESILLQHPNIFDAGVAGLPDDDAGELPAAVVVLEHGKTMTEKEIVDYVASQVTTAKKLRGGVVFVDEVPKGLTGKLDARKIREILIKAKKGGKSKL
How it was run: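 Direct inhibition of firefly luciferase enzyme (10 nM final, 50 mM Tris Acetate) assessed by luminescence within 5 minutes. Percent activity scaled between DMSO and PTC124 positive control, with concentration-effect curves classified by fit quality and response.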

[10] = measured here: PEO1 parental Z-AUC

Compound	Potency [1]	Potency [2]	Potency [3]	Potency [4]	Potency [5]	Z-AUC [6]	Z-AUC [6, 10]	Z-AUC ([6]; measured here: PEO4 Z-AUC)	Potency [6]	Potency [7]	outcome [8]	Potency [9]
CC(C)(C)C(=O)N1N=CC[C@H]1c1ccccc1	inactive	inactive	inactive	inactive	inactive	-0.69 (inactive)	-0.909	-0.663				
C[C@H](Nc1nc(N[C@H](C)C(F)(F)F)nc(-c2cccc(Cl)n2)n1)C(F)(F)F	inactive	inactive	inactive	inactive	inactive	-0.138 (inactive)	0.592	0.804				
O=C(Nc1ccccc1)Nc1ccc(-c2ccc(C(=O)[C@@H]3CCC[C@H]3C(=O)O)cc2)cc1	inactive	inactive	inactive	inactive	12.8 µM (active)	1.01 (inactive)	0.577	0.797				
C[C@@H]1C(=O)OC2[C@H](O)[C@]34[C@H]5C[C@@H](C(C)(C)C)[C@]36[C@@H](OC(=O)[C@@H]6O)O[C@@]4(C(=O)O5)[C@]21O (stereo partly specified)	inactive	inactive	inactive	inactive	inactive	1.19 (inactive)	0.871	0.917				
CC(C)(O)CS(=O)(=O)Nc1ccc2c(c1)CCN(C(=O)COc1cccnc1)C2	inactive	0.0372 µM (active)	0.0332 µM (active)	inactive	inactive	-2.38 (inactive)	-2.73	-2.65				
CC(C)(O)c1coc(S(=O)(=O)NC(=O)Nc2c3c(cc4c2CCC4)CCC3)c1	inactive	inactive	inactive	inactive		-0.755 (inactive)	-0.798	-1				
CCOc1cc(/C=C2/C(=O)N(c3ccccc3)N=C2C)cc(Cl)c1OCC(=O)OC	inactive	inactive	inactive	inactive	inactive	1.36 (inactive)	1.44	0.891				
CC(C)(C)c1[nH]cnc1/C=c1\[nH]c(=O)/c(=C/c2ccccc2)[nH]c1=O	inactive	0.118 µM (active)	0.118 µM (active)	inactive	inactive		-2.5	-2.52	0.174 µM (active)			
CN[C@@H](C)C(=O)N[C@H](C(=O)N1CCC[C@H]1C(=O)Nc1sc(-c2ncco2)nc1-c1ccccc1)C1CCCCC1	inactive	inactive	inactive	inactive		1.87 (inactive)	0.246	0.302				
COc1ccc(COc2ccc(Cc3cnc(N)nc3N)cc2OC)cc1	inactive	inactive	inactive	inactive	inactive	0.614 (inactive)	0.516	0.82		inactive	inactive	
CC(C)=CCC[C@](C)(O[C@@H]1O[C@H](CO[C@@H]2O[C@H](CO)[C@@H](O)[C@H](O)[C@H]2O)[C@@H](O)[C@H](O)[C@H]1O)[C@H]1CC[C@]2(C)[C@@H]1[C@H](O)C[C@@H]1[C@@]3(C)CC[C@H](O[C@@H]4O[C@H](CO)[C@@H](O)[C@H](O)[C@H]4O[C@@H]4O[C@H](CO)[C@@H](O)[C@H](O)[C@H]4O)C(C)(C)[C@@H]3CC[C@]12C	inactive	inactive	inactive	inactive	inactive	1.47 (inactive)	1.48	1.64				
CNCCCOc1cc(F)c(-c2c(Cl)nc3ncnn3c2N[C@@H](C)C(F)(F)F)c(F)c1	inactive	0.0661 µM (active)	0.0468 µM (active)	inactive	inactive		-1.35	-1.7	0.155 µM (active)			
CC(C)Oc1ccc(-c2nc(-c3cccc4c3CC[C@@H]4NCCO)no2)cc1C#N	inactive	14.8 µM (active)	18.6 µM (active)	inactive		-0.0463 (inactive)	0.729	1.1				
CN1C(N)=N[C@](C)(c2cc(NC(=O)c3ccc(F)cn3)ccc2F)CS1(=O)=O	inactive	inactive	inactive	inactive	inactive	1.51 (inactive)	0.477	0.848				
Nc1nc(OC(c2ccc(-c3cccc(F)c3)cc2)C(F)(F)F)cc(-c2ccc(C[C@@H](N)C(=O)O)cc2)n1 (stereo partly specified)	inactive	18.6 µM (active)	20.9 µM (active)	inactive	inactive	1.03 (inactive)	1.4	1.67				
Cc1nc(NC(=O)N2CCC[C@H]2C(N)=O)sc1-c1csc(C(C)(C)C)n1	inactive	5.25 µM (active)	4.68 µM (active)	inactive	inactive	0.111 (inactive)	0.231	0.403				

Compound	Potency [1]	Potency [2]	Potency [3]	Potency [4]	Potency [5]	Z-AUC [6]	Z-AUC [6, 10]	Z-AUC ([6]; measured here: PEO4 Z-AUC)	Potency [6]	Potency [7]	outcome [8]	Potency [9]
O=C(CCNC(=O)c1ccc(OC(F)(F)F)cc1)N[C@@H]1CCCc2ccccc21	inactive	inactive	inactive	inactive	inactive	1.15 (inactive)	0.0965	0.626				
CC(C)n1cc(-c2ccc3c(c2)N(C)CC3)c2c(NS(=O)(=O)c3ccn(C)n3)ccnc21	inactive	inactive	inactive	inactive		1.52 (inactive)	0.948	0.671				
C=CC(=O)N1CCC(CNc2ncnc(N)c2-c2ccc(Oc3ccccc3)cc2)CC1	inactive	16.6 µM (active)	5.9 µM (active)	inactive	inactive	1.54 (inactive)	1.18	1.23				
CC1(C)C(N(O)C(=O)Nc2ccc(Cl)cc2)N(c2ccc(Cl)cc2)C(=O)N1CC(=O)N/N=C/C=C/c1ccc([N+](=O)[O-])o1 (stereo unspecified)	14.7 µM (active)	7.42 µM (active)	8.33 µM (active)	inactive	14.3 µM (active)	1.66 (inactive)	1.13	1.09				
C[C@]12CCC3=C4CCC(=O)C=C4CC[C@H]3[C@@H]1CC[C@@]2(O)CC#N	inactive	inactive	inactive	inactive	inactive	1.33 (inactive)	1.75	1.39				
N#Cc1ccnc(N2C(=O)CC[C@H]2C(=O)N(c2cncc(F)c2)C(C(=O)NC2CC(F)(F)C2)c2ccccc2Cl)c1 (stereo partly specified)	inactive	inactive	inactive	inactive	inactive	1.6 (inactive)	0.937	1.33				
O=C(Nc1nccs1)C(c1cc(F)ccc1O)N1Cc2ccccc2C1=O (stereo unspecified)	inactive	inactive	inactive	inactive	inactive	-0.378 (inactive)	-0.736	-0.75				
CC1=NN(c2ccc(C(=O)O)cc2)C(=O)/C1=C/c1ccc(-c2cc(C)c(C)cc2[N+](=O)[O-])o1	inactive	inactive	inactive	inactive	inactive	0.0308 (inactive)	0.127	-0.0936				
CN1C(=O)N[C@H](Cc2c[nH]c3c(Cl)cccc23)C1=O	inactive	inactive	inactive	inactive	inactive	0.358 (inactive)	0.688	0.653				
Cc1ccc(-c2ccc(C)cn2)nc1	inactive	inactive	inactive	inactive	inactive	1.52 (inactive)	0.85	1.74				
COC[C@@H](c1ccc(C(F)(F)F)cc1)N1CCN(C2(C)CCN(C(=O)c3c(C)ncnc3C)CC2)C[C@@H]1C	inactive	inactive	inactive	inactive	inactive	1.18 (inactive)	1.03	0.78				inactive
COc1ccc(-c2oc3c(CC=C(C)C)c(OC4O[C@H](CO)[C@@H](O)[C@H](O)[C@H]4O)cc(O)c3c(=O)c2OC2O[C@@H](C)[C@H](O)[C@@H](O)[C@H]2O)cc1 (stereo partly specified)	inactive	inactive	inactive	inactive	inactive	0.153 (inactive)	0.0996	0.222				
CCC(=O)N1CCOc2c(cc(-c3cc(OC)cc(OC)c3)cc2C(=O)N[C@H]2CCCN(C)C2)C1	inactive	4.17 µM (active)	4.17 µM (active)	inactive	inactive	1.12 (inactive)	0.448	0.4				
O=C1NC(=O)/C(=C\c2ccc(-c3ccc(F)cc3)o2)S1	inactive	inactive	inactive	inactive		0.0775 (inactive)	0.696	0.899				
COc1ccc(CNC(=O)c2cc(-c3cncc(Cl)c3)cnc2-c2ccccn2)nc1OC	inactive	inactive	inactive	inactive	inactive	0.765 (inactive)	0.872	1.32				
